According to the supplement of paper PMC6555819:

Legend:
Experiment in all cases: PBM binding z-score (relative to random genomic background probes); higher = stronger binding; sequences stand for … in GC…GCGATTGACAGCGTAGAATGAAGG
[1] = system: FXR:RXRa (NR concentration 270 nM, RXRa partner concentration 90 nM)
Procedure, shortened: (§1)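 Each nuclear receptor dimer, without ligand, was incubated for 1 h on custom Agilent 4×180K protein-binding microarrays. Binding was detected with antibodies against each partner (one per run), and scanned fluorescence was regression-normalized. The binding z-scores are referenced to random human genomic background probes.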

[2] = system: LXRa:RXRa (NR concentration 270 nM, RXRa partner concentration 90 nM)
Procedure, shortened: as §1

[3] = system: LXRa homodimer (NR concentration 270 nM)
Procedure, shortened: as §1

[4] = system: LXRb:RXRa (NR concentration 270 nM, RXRa partner concentration 90 nM)
Procedure, shortened: as §1

[5] = system: LXRb homodimer (NR concentration 270 nM)
Procedure, shortened: as §1

[6] = system: PPARa:RXRa (NR concentration 270 nM, RXRa partner concentration 90 nM)
Procedure, shortened: as §1

[7] = system: PPARg:RXRa (NR concentration 180 nM, RXRa partner concentration 90 nM)
Procedure, shortened: as §1

[8] = system: PPARg:RXRa 270nM:90nM, anti-RXR (NR concentration 270 nM, RXRa partner concentration 90 nM)
Procedure, shortened: as §1

[9] = system: PPARg:RXRa 30nM:10nM, anti-RXR (NR concentration 30 nM, RXRa partner concentration 10 nM)
Procedure, shortened: as §1

[10] = system: PPARg:RXRa 90nM:30nM, anti-RXR (NR concentration 90 nM, RXRa partner concentration 30 nM)
Procedure, shortened: as §1

Row | Sequence | PBM binding z-score [1] | PBM binding z-score [2] | PBM binding z-score [3] | PBM binding z-score [4] | PBM binding z-score [5] | PBM binding z-score [6] | PBM binding z-score [7] | PBM binding z-score [8] | PBM binding z-score [9] | PBM binding z-score [10]
1 | GTTAGCAGGCCATTTGGGTCACTCAATGACGGGC | 0.439 | 0.0472 | -0.523 | 0.205 | -0.589 | 1.36 | 0.776 | 0.698 | -0.489 | 0.0806
2 | CGAACTAGGTCACGAAAGGTCAAAGTCGAATGAC | 7.73 | 8.18 | 7.39 | 7.24 | 2.38 | 6.49 | 10.5 | 8.46 | 6.75 | 8.51
3 | CGGACGAGGGCATGAGTTGATAGCAAATGCCGAT | 0.265 | 0.0809 | -0.262 | -0.154 | -0.96 | 1.01 | 0.992 | 0.682 | -0.202 | 0.196
4 | TCTAGCAGGCCAGAGGGTCACTCTAGAGGTACGG | 0.795 | 0.863 | -0.632 | 1.02 | -1.09 | 2.13 | 1.45 | 2.77 | 2.29 | 2.45
5 | GCAAATAGGTAATACAAGGTGAAAGTCCGATTGT | 2.27 | 2.87 | 0.422 | 0.806 | -0.48 | 1.49 | 1.02 | 1.19 | 0.599 | 0.979
6 | TCATATAGGTAAAAGGGGAAAGTCGGTGTGGTAA | 1.2 | 0.984 | 0.33 | 1.32 | 0.445 | 3.75 | 6.27 | 6.98 | 6.37 | 7.9
7 | ATCGAAAGGTCGAAGGTAAGTATACCCACCCGAA | 3.95 | 3.26 | 0.165 | 2.83 | 0.858 | 4.25 | 3.8 | 3.88 | 1.59 | 2.86
8 | CCTTACGGGTCACTGACGGGTTATAGCATTTGGA | 5.28 | 3.6 | 0.0563 | 3.42 | 0.119 | 4.67 | 4.31 | 4.28 | 1.63 | 2.74
9 | TCGAGTAGGTAAGGGGCATTCAGAATGGCGTCGA | -0.106 | -0.02 | -0.436 | 0.42 | -0.693 | 0.747 | 0.463 | 1.71 | 1.19 | 1.41
10 | GCTCGGTGGACAAGGTCAGAGCTTTGTCCGTAGA | 1.11 | 1.03 | -0.446 | 0.887 | -1.16 | 2.09 | 0.0962 | 1.14 | -0.712 | 0.499
11 | TCGTGTAGGTTAGTCGGGGCATTCAGCCAACATA | 0.782 | 0.838 | 0.294 | 1.36 | 0.252 | 1.16 | -0.0243 | 1.38 | 2.34 | 1.62
12 | GCGACTGGGGCAAAGCAGGTTACCCTAAGGTTGG | 0.366 | 0.0738 | -0.555 | 0.116 | -0.841 | 1.56 | 1.08 | 1.52 | -0.381 | 0.659
